Rows were chosen to be rich in hits. Some 3.1% of all compounds tested hit in one or more screens of this group.
KKLEB cytotox: CF airway cell cytotoxicity counter-screen | KKLEB CF airway cells viability, ATPlite luminescence, overnight; stronger effect = lower value; cells stimulated with P. aeruginosa culture filtrate | activity change (cytotoxicity), % at 5 µM | 0.36% of 360,000 active;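 active = corrected activity change at or below -50% at 5 µM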
HIF-2a block: inhibitors of HIF-2a. 0.72% of 360,000 active. 786-0 RCC cells HIF-2a reporter, luciferase luminescence, overnight. inhibition, % at 18.8 µM;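 active = inhibition of the luminescence signal of 40% or more relative to plate controls, in a single-dose primary screen at 18.75 µM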
ABHD5 PLIN5 PPI: inhibitors of human ABHD5-perilipin-5 interaction; inhibition, % at 4 µM; Q00G26+Q8WTS1; Split G. princeps luciferase complementation, luminescence, 4 h; 0.78% of 360,000 active; AID 602281;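 active = inhibition above the mean inhibition across every tested compound plus 3 SD, cut at about 22% in these data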;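 note: 0% = DMSO only wells and the 100% control is not disclosed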
Peg3 prom inh: Peg3 promoter activity inhibition; AID 588405; 1.7% of 360,000 active; inhibition, % at 20 µM; HeLa PEG-Prom luciferase reporter, luminescence, overnight;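 active = inhibition of at least 50% at 20 µM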
CF NFkB block: blocks PAF-induced NF-kB reporter in cystic fibrosis cells. inhibition, % at 5 µM. 0.86% of 360,000 active. KKLEB NF-kB-GFP reporter, GFP fluorescence overnight. AID 588850;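 active = at least 50% inhibition at 5 µM, scaled per plate between neutral and stimulator controls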;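 note: PAF is a Pseudomonas aeruginosa culture filtrate used as stimulus; plate controls were PAF-stimulated DMSO wells for no effect and unstimulated DMSO wells for full effect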
MITF TRPM1 inh: reduces MITF-dependent TRPM1 promoter luciferase signal; 0.83% of 330,000 active; AID 488899; inhibition, % at 12.5 µM; SK-MEL-5 TRPM1 promoter luciferase, 24 h;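 active = mean inhibition across replicates of 60% or more, whatever share of single replicates reaches that level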
ABHD5 PLIN5 conf: confirmation of human ABHD5-PLIN5 interaction inhibitors | shares compounds with ABHD5 PLIN5 PPI | 67% of 2,200 active | biochemical ABHD5-PLIN5 interaction, luminescence | AID 651612 | inhibition, % at 4 µM; in the data active = inhibition above about 23%;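 note: 0% = DMSO vehicle wells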
HNF4 counter: HNF4 split-luciferase signal hit, counter-screen; shares compounds with ABHD5 PLIN5 PPI; HNF4 dimerization, luminescence, biochemical; inhibition, % at 4 µM; 77% of 2,200 active; AID 651674;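 active = mean inhibition across replicate wells exceeding the computed hit threshold, cut at about 13% in these data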;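 note: light from luciferase halves that rejoin when HNF4 fusion proteins dimerize; 0% = DMSO only wells and the 100% control is not given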
Target sequence (P41235 whole entry, looked up, the tested form may be a part): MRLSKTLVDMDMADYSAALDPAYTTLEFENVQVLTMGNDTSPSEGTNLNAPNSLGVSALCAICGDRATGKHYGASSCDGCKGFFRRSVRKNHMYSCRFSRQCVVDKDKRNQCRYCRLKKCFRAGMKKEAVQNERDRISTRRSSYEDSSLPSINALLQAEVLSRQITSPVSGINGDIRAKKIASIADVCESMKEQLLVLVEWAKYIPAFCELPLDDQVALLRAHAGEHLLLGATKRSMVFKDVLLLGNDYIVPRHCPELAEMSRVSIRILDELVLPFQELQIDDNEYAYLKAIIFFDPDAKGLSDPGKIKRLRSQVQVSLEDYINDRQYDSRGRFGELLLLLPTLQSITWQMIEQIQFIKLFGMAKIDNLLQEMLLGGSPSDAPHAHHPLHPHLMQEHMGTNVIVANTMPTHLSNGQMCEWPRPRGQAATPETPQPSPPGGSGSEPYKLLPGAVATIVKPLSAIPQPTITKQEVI
* = called active by the depositor; nt = no result shown.

SMILES	KKLEB cytotox	HIF-2a block	ABHD5 PLIN5 PPI	Peg3 prom inh	CF NFkB block	MITF TRPM1 inh	ABHD5 PLIN5 conf	HNF4 counter
CC(C)NC(=O)c1cc(-c2ccco2)nn1-c1ccc(Cl)cc1	-5.8	13.8	36.1*	23.3	-1.3	7.0	42.0*	59.3*
CCOc1cc(CNCCCN2CCOCC2)cc(Br)c1OCC(=O)Nc1cccc(C(F)(F)F)c1	-13.6	18.6	24.6*	68.1*	12.7	74.4*	16.8	15.0*
CC(=O)Oc1ccc(OC(C)=O)c2c1CC(C)=C(C)C2	-8.2	6.9	30.6*	3.4	8.7	1.8	32.5*	23.9*
Cc1ccc(C(=O)/C=C/c2ccc3ncccc3c2)cc1	-0.5	-57.0	37.6*	5.4	34.0	-17.8	78.0*	78.2*
COC(=O)C1=C(C(=O)OC)[C@@H]2N(C)c3ccccc3[C@@]23C[C@@H](C(=O)OC)N(C(=O)c2cccs2)C3=N1	-6.2	6.4	2.7	36.3	30.1	0.3	nt	nt
Cc1[nH]c2ccccc2c1C1=CC(=O)C=CC1=O	-13.2	16.3	49.2*	76.1*	73.8*	56.2	45.9*	80.3*
CCOc1ccc(Cl)cc1-c1cc(C(=O)Nc2ccc(Br)cc2)[nH]n1	-13.5	-5.9	3.1	-5.4	-13.5	nt	nt	nt
O=C(CN1CCOCC1)Nc1ccc2c(c1)OCCO2	3.8	-87.0	-3.7	-49.7	1.0	-26.7	nt	nt
COC(=O)c1ccc2c(=O)n(CCN3CCOCC3)c(SCC(=O)Nc3ccc(OC)cc3OC)nc2c1	4.6	11.0	-6.0	13.8	-20.8	0.7	nt	nt
O=C(Nc1ccc(-c2nnc3n2CCCCC3)cc1)c1cc2ccccc2o1	-0.2	-6.1	-0.3	-12.2	-0.5	8.8	nt	nt
COc1ccc(C(=O)/C=C2/C(=O)Nc3ccccc32)cc1	-5.1	37.2	35.8*	32.3	-15.8	0.9	72.4*	84.6*
Cc1ccccc1NC(=O)c1cn(-c2ccccc2)nc1-c1ccccc1	-4.1	-38.5	10.1	7.7	0.2	8.5	nt	nt
Cc1ccc(-n2c(=O)cc(N3CCN(C(=O)c4ccco4)CC3)[nH]c2=O)cc1	-13.5	12.6	36.5*	11.9	7.1	-11.6	2.5	3.1
CCc1cc(-c2nnn(-c3cc(C(C)C)ccc3C)c2CC)ccc1-c1cn(CCc2c[nH]c3ccccc23)nn1	-13.8	-0.7	3.9	14.0	23.0	nt	nt	nt
O=[N+]([O-])c1ccc(S(=O)Cc2ccccc2)c([N+](=O)[O-])c1 (stereo not given)	-19.7	93.0*	95.1*	96.1*	85.5*	97.0*	100.5*	109.8*
COc1ccc(/C=C/C(=O)c2ccccc2)cc1Cn1nnc2ccccc21	-14.3	35.4	30.8*	43.3	37.1	8.3	72.8*	65.8*
CCCCCCCCSC1=CC(=O)C(OC)=C(OC)C1=O	-35.5	9.1	64.9*	93.1*	63.4*	nt	100.0*	104.1*
CN(C)/C=C/C(=O)/C=C/c1ccc(Cl)cc1	-9.3	-176.7	19.4	-152.3	23.0	-50.4	nt	nt
CCCC1=NN(C(=O)C(=O)Nc2ccc(Br)cc2)C(O)(C(F)(F)F)C1 (stereo not given)	2.4	3.2	23.3*	6.3	27.4	-0.5	37.5*	41.6*
CC(C)(C)N1C(=O)c2ccc(C(=O)Nc3ccc(C(=O)O)cc3)cc2C1=O	-6.7	12.4	7.2	11.1	9.5	-5.3	nt	nt
CCOc1ccccc1CN1CCN(Cc2[nH]c3ccccc3c2C)CC1CCO (stereo not given)	-11.4	20.1	27.1*	-11.9	2.5	6.4	6.5	-1.1
Cc1ccsc1C(=O)N1CCC(N2CCC(C(=O)NCC3CCCO3)CC2)CC1 (stereo not given)	7.2	10.5	-2.2	1.0	3.6	-2.2	nt	nt
N#Cc1ccccc1Sc1ccccc1N	-8.3	0.5	0.0	3.8	19.0	-6.5	nt	nt
Cc1cccc(NC(=O)CN2C(=O)N/C(=C\c3ccc(-c4cccc(C(=O)O)c4)o3)C2=O)c1	3.1	-6.5	7.9	-4.3	8.6	1.1	nt	nt
O=C(C=Cc1ccccc1F)c1ccccc1	-0.7	-45.4	68.7*	11.5	-6.6	nt	86.7*	79.0*
SMILES	KKLEB cytotox	HIF-2a block	ABHD5 PLIN5 PPI	Peg3 prom inh	CF NFkB block	MITF TRPM1 inh	ABHD5 PLIN5 conf	HNF4 counter
O=C(NCc1cccnc1)c1ccccc1NS(=O)(=O)c1ccc(F)cc1F	-6.4	8.3	-2.9	27.6	3.2	-16.7	nt	nt
O=C(O)c1ccc2c(c1)C(=O)N(c1cccc(C(=O)/C=C/c3ccccc3)c1)C2=O	-7.8	-1.9	46.2*	1.4	-11.7	-4.3	97.3*	91.4*
O=S(=O)(c1ccccc1)c1nc(-c2ccccc2Cl)oc1NCCCN1CCOCC1	-7.2	0.2	2.0	18.7	16.5	6.0	nt	nt
CCOC(=O)c1c(S(=O)(=O)NCC(=O)N2CCN(c3ccc(OC)cc3)CC2)c(C)n(C)c1C	-4.3	2.9	3.9	-5.6	2.3	15.6	nt	nt
CC(C)Cc1ccc(C(C)CC2=CCC(CN(C)C)C2=O)cc1 (stereo not given)	1.7	-9.1	38.0*	100.5*	-8.6	42.3	82.0*	80.6*
O=C(Nc1ccc(Cl)c(C(F)(F)F)c1)c1ccncc1	-6.4	-17.6	0.2	-25.3	-45.0	0.4	nt	nt
COc1ccc(/C=C/C(=O)NCc2ccc3c(c2)OCO3)cc1OC	-11.6	5.4	96.2*	-8.8	-5.5	4.1	4.6	1.2
Nc1ccccc1SSc1ccccc1N	3.7	-2.9	60.2*	-32.6	-28.2	-13.2	88.4*	104.2*
COc1ccc2c(c1)C(=O)C1(CC2)OC1c1cccnc1 (stereo not given)	11.4	-22.8	-1.4	-4.2	-18.5	nt	nt	nt
COc1ccc(CC(=O)NNC(=O)c2cccnc2)cc1OC	8.3	11.4	-0.3	-1.7	9.8	-1.3	nt	nt
Cc1ccccc1NC(=O)c1cc(S(=O)(=O)N2CCCCC2)ccc1N1CCOCC1	-1.3	4.8	-3.6	7.3	7.6	nt	nt	nt
O=C/C(=C\Nc1ccccn1)c1nc2ccccc2o1	0.4	-93.9	23.9*	-40.7	-5.0	-1.4	20.8	26.6*
CC1CCN(C(=O)c2ccc(S(=O)(=O)NCc3ccco3)cc2)CC1	3.0	12.3	24.0*	7.0	-5.3	-5.8	-0.4	7.0
CCCN(C(=O)c1cc(S(=O)(=O)N2CCN(CC)CC2)ccc1Cl)C1CCS(=O)(=O)C1 (stereo not given)	-0.2	8.6	25.8*	7.6	31.1	-6.2	3.5	2.6
CCCCCCCCCCOC(=O)Cn1c(COc2ccccc2C)[n+](C)c2ccccc21	-42.4	1.9	24.2*	106.7*	59.9*	4.7	8.7	8.6
Cc1nc(Cl)c(C(=O)NCc2ccccc2)c(C)c1Cl	-4.3	-5.5	3.5	1.3	-6.4	-13.6	nt	nt
O=C(Nc1cccc(Cl)c1)c1ccccc1	-5.1	-255.8	1.2	-309.6	-9.3	-80.1	nt	nt
O=C1C(Cl)=C(NC(=O)c2ccccc2)C(=O)C(Cl)=C1NC(=O)c1ccccc1	6.8	72.0*	71.3*	103.0*	52.5*	48.0	103.5*	110.2*
